The values below come from PubChem BioAssay (NCI).

Compounds without any hit were thinned out: in the full panel of roughly 83,000, 20% have a hit.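 Testing used 96-well plates and a 48-hour single-concentration exposure. Example: -40 means 40% of the starting cells died.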 Unmarked numbers belong to inactive results. The source made the active and inactive calls. The calls were made as follows: active = growth percent below 10; inactive = the rest.

Some test systems named below: NCI-H23 lung; NCI-H226 lung; NCI-H322M lung; HOP-62 NSCLC; NCI-H460 lung; NCI-H522 lung; A549/ATCC NSCLC; 786-0 renal; COLO 205 colon.
Common to all, as to assay: NCI-60 one-dose screen, 48 h (100 = growth as untreated, 0 = no growth, -100 = all killed)
Settings in all cases: 10 µM unless noted

In the case of `Cc1ccc(S(=O)(=O)c2nc(S(=O)(=O)c3ccc(C)cc3)c(N3CCN(C)CC3)s2)cc1`, the growth with NCI-H23 lung was 56%; in the experiment with NCI-H226 lung, 67.3%; with NCI-H322M lung it was 67.3%; with HOP-62 NSCLC, 99.9%; with NCI-H460 lung, 40.1%; in the experiment on NCI-H522 lung it was 15.2%. For the same molecule, the growth in the experiment with A549/ATCC NSCLC was 59.5%; in the experiment on 786-0 renal, 47.5%; in the experiment with COLO 205 colon, 78%.

For the molecule `O=C(Cn1c(/C=C/c2ccccc2)nc2ccccc2c1=O)Nc1ccccc1`, the growth in the experiment with NCI-H23 lung was 90.2%; in the experiment on NCI-H226 lung it was 60%; in the experiment with NCI-H322M lung, 87.5%; in the experiment with HOP-62 NSCLC, 57.5%; in the experiment on NCI-H460 lung, 43.2%; in the experiment with NCI-H522 lung it was 57.2%. The growth in the experiment on A549/ATCC NSCLC was 38.2%; with 786-0 renal, 1.52% (active); in the experiment with COLO 205 colon it was 79.3%.

As for `O=c1oc2ccccc2cc1-c1csc(N2N=C(c3ccccc3)CC2c2ccc(N3CCOCC3)cc2)n1` (stereo unspecified), the growth was 95.9% with NCI-H23 lung; 94.6% in the experiment on NCI-H226 lung; 120% with NCI-H322M lung; 106% in the experiment on HOP-62 NSCLC; 107% in the experiment on NCI-H460 lung; 101% in the experiment with NCI-H522 lung. In addition, the growth is 114% with A549/ATCC NSCLC, 118% with 786-0 renal and 118% in the experiment with COLO 205 colon.

For `CCOC(=O)/C=C/c1cccc2c1C(=O)NC(C)(c1cc3cc(Cl)ccc3oc1=O)N2` (stereo unspecified), the growth in the experiment with NCI-H23 lung was 50.9%; in the experiment with NCI-H226 lung, 46.1%; with NCI-H322M lung, 56.4%; with HOP-62 NSCLC, 55.7%; in the experiment with NCI-H460 lung it was 47.4%; with NCI-H522 lung, 33.8%. The growth in the experiment with A549/ATCC NSCLC was 47.2%; with 786-0 renal it was 31.4%; in the experiment on COLO 205 colon it was 31.7%.

Regarding `Cn1nc(C(F)(F)F)cc1-c1cc(Cl)c(COc2ccc(Cl)cc2)c(-c2ccc(Cl)c(C(F)(F)F)c2)c1O`, the growth is -46.7% (active) with NCI-H23 lung; -39.5% (active) in the experiment with NCI-H226 lung; 6.41% (active) in the experiment with NCI-H322M lung; -40.9% (active) in the experiment on HOP-62 NSCLC; -48.1% (active) in the experiment on NCI-H460 lung; -27.7% (active) with NCI-H522 lung. For the same molecule, the growth is 2.95% (active) in the experiment on A549/ATCC NSCLC, -63.5% (active) with 786-0 renal and -83.2% (active) with COLO 205 colon.

In the case of `COc1ccc(-c2ccnc(SCc3cc4ccccc4[nH]c3=O)n2)cc1`, the growth in the experiment with NCI-H23 lung was 76.1%; with NCI-H226 lung, 63.5%; in the experiment with NCI-H322M lung, 82.5%; with HOP-62 NSCLC, 32.3%; in the experiment on NCI-H460 lung, 33.6%; in the experiment on NCI-H522 lung, 46.9%. Further, the growth in the experiment on A549/ATCC NSCLC was 61%; in the experiment with 786-0 renal, 71%; with COLO 205 colon it was 77.5%.

On to `O=c1oc2ccc(Br)cc2cc1C1=CSc2nc3sc4c(c3c(=O)n2N=C1)CCCC4`, for which the growth in the experiment with NCI-H23 lung was 96.6%; in the experiment with NCI-H226 lung, 92.5%; with NCI-H322M lung, 96.6%; in the experiment on HOP-62 NSCLC, 80.6%; in the experiment with NCI-H460 lung it was 102%; in the experiment with NCI-H522 lung, 88.5%. In addition, the values for the growth with A549/ATCC NSCLC, in the experiment on 786-0 renal and with COLO 205 colon were 105%, 120% and 105%, respectively.

With `CC(C)(C)OC(=O)/C=C/c1cccc2c1C(=O)NC(C)(c1cc3cc(Cl)ccc3oc1=O)N2` (stereo unspecified), the growth in the experiment with NCI-H23 lung was 53%; with NCI-H226 lung, 50.6%; in the experiment on NCI-H322M lung, 60.9%; with HOP-62 NSCLC it was 64%; in the experiment on NCI-H460 lung it was 43.9%; in the experiment with NCI-H522 lung, 34.9%. For the same molecule, the results for the growth in the experiment with A549/ATCC NSCLC, in the experiment on 786-0 renal and with COLO 205 colon were 27.4%, 54.5% and 19.4%, respectively.

For the molecule `CC1CN(c2oc(-c3ccc([N+](=O)[O-])cc3)nc2C#N)CC(C)O1` (stereo unspecified), the growth in the experiment on NCI-H23 lung was 97.9%; with NCI-H226 lung, 102%; in the experiment on NCI-H322M lung, 96.9%; in the experiment on HOP-62 NSCLC it was 98.9%; in the experiment on NCI-H460 lung, 107%; in the experiment with NCI-H522 lung, 100%. In addition, the figures for the growth in the experiment with A549/ATCC NSCLC, in the experiment on 786-0 renal and in the experiment with COLO 205 colon were 102%, 104% and 109%, respectively.

Turning to `O=C(NN1C(=O)/C(=C/C=C/c2ccc([N+](=O)[O-])o2)SC1=S)c1cccc(O)c1`, the growth in the experiment with NCI-H23 lung was -89% (active); with NCI-H226 lung, -92.2% (active); in the experiment on NCI-H322M lung, -66.9% (active); with HOP-62 NSCLC, -73.5% (active); in the experiment on NCI-H460 lung it was -49.3% (active); with NCI-H522 lung, -96.6% (active). Further, the values for the growth in the experiment with A549/ATCC NSCLC, in the experiment on 786-0 renal and in the experiment on COLO 205 colon were -67.4% (active), -91.5% (active) and -79.7% (active), respectively.

On to `O=C(COc1ccc2c(c1)CCCC(=O)N2)NCc1ccccc1`, for which the growth with NCI-H23 lung is 94.5%; in the experiment with NCI-H226 lung it was 93.9%; in the experiment on NCI-H322M lung it was 112%; in the experiment with HOP-62 NSCLC it was 92.5%; in the experiment on NCI-H460 lung it was 104%; in the experiment on NCI-H522 lung it was 89.1%. In addition, the growth was 103% with A549/ATCC NSCLC, 101% in the experiment on 786-0 renal and 106% in the experiment on COLO 205 colon.

For the molecule `Cc1ccc(/C=C/c2n(Cc3ccc4ccccc4c3)c3ccccc3[n+]2Cc2ccc3ccccc3c2)cc1`, the growth was -92.4% (active) with NCI-H23 lung; -27.4% (active) in the experiment with NCI-H226 lung; -98.4% (active) in the experiment on NCI-H322M lung; -58.2% (active) with HOP-62 NSCLC; -77.4% (active) in the experiment with NCI-H460 lung; -82.5% (active) in the experiment with NCI-H522 lung. In addition, the growth was -53.4% (active) with A549/ATCC NSCLC, -51.6% (active) in the experiment on 786-0 renal and -64.8% (active) in the experiment on COLO 205 colon.

With `O=C1CCCc2cc(OCC(=O)N3CCCCC3)ccc2N1`, the growth in the experiment with NCI-H23 lung was 105%; with NCI-H226 lung, 101%; in the experiment on NCI-H322M lung, 116%; with HOP-62 NSCLC, 105%; in the experiment with NCI-H460 lung, 115%; in the experiment with NCI-H522 lung, 108%. The growth was 113% in the experiment with A549/ATCC NSCLC, 116% with 786-0 renal and 117% in the experiment with COLO 205 colon.

Turning to `Cc1ccc(S(=O)(=O)c2nc(S(=O)(=O)c3ccc(C)cc3)c(N3CCC(O)CC3)s2)cc1`, the growth is 62.5% in the experiment with NCI-H23 lung; 84.6% in the experiment on NCI-H226 lung; 77.3% with NCI-H322M lung; 97.5% in the experiment with HOP-62 NSCLC; 46.2% in the experiment with NCI-H460 lung; 19.7% with NCI-H522 lung. The growth is 62.1% in the experiment on A549/ATCC NSCLC, 77.1% with 786-0 renal and 98% with COLO 205 colon.

Regarding `COc1ccc(-c2ccc(SCC(=O)NCCc3ccc(S(N)(=O)=O)cc3)nn2)cc1`, the growth with NCI-H23 lung was 64.2%; with NCI-H226 lung, 77%; in the experiment on NCI-H322M lung it was 96.2%; in the experiment with HOP-62 NSCLC, 81.3%; in the experiment on NCI-H460 lung, 107%; in the experiment with NCI-H522 lung, 70%. Moreover, the growth in the experiment with A549/ATCC NSCLC was 86.6%; in the experiment with 786-0 renal, 85.8%; in the experiment on COLO 205 colon it was 95.4%.

Take `COc1cc2c3c(n(CCCN4CCC[C@@H]4CO)c(=O)c2cc1OC)-c1cc2c(cc1C3=O)OCO2`: the growth is -85.7% (active) in the experiment with NCI-H23 lung; -66.5% (active) in the experiment with NCI-H226 lung; -96.5% (active) in the experiment with NCI-H322M lung; -53.3% (active) in the experiment with HOP-62 NSCLC; -71.8% (active) with NCI-H460 lung; -82.1% (active) in the experiment on NCI-H522 lung. Also, the growth in the experiment on A549/ATCC NSCLC was -83.3% (active); with 786-0 renal, -86.3% (active); in the experiment with COLO 205 colon, -68.3% (active).

On to `OCC1(CCCc2ccccc2)CCCN(c2nccc3ccccc23)C1` (stereo unspecified), for which the growth with NCI-H23 lung is 14.9%; in the experiment with NCI-H226 lung, 37.7%; with NCI-H322M lung, 82.5%; in the experiment with HOP-62 NSCLC, 72.6%; in the experiment on NCI-H460 lung, 34%; in the experiment on NCI-H522 lung it was 22.9%. Also, the growth in the experiment with A549/ATCC NSCLC is 39.7%; with 786-0 renal it was 45.4%; in the experiment on COLO 205 colon it was 10.4%.

For `COc1ccc(-c2ccc(SCC(=O)Nc3ccc(S(N)(=O)=O)cc3Br)nn2)cc1`, the growth in the experiment on NCI-H23 lung was 77.4%; in the experiment on NCI-H226 lung, 52.9%; in the experiment with NCI-H322M lung, 84.5%; with HOP-62 NSCLC it was -9.99% (active); with NCI-H460 lung, 70.2%; in the experiment on NCI-H522 lung, 37.2%. Further, the growth with A549/ATCC NSCLC was 64.4%; with 786-0 renal, 33.8%; in the experiment with COLO 205 colon, 115%.

On to `Cn1cc(-c2cc3nc(-c4cn(C)c5ncc(Br)cc45)cc(N)n3n2)c2cc(Cl)ccc21`, for which the growth with NCI-H23 lung was -77% (active); with NCI-H226 lung, -40.8% (active); in the experiment on NCI-H322M lung it was -73.1% (active); in the experiment with HOP-62 NSCLC, -78.1% (active); with NCI-H460 lung it was -69.9% (active); with NCI-H522 lung, -79.8% (active). In addition, the growth with A549/ATCC NSCLC is -75.2% (active); in the experiment with 786-0 renal it was -65.3% (active); with COLO 205 colon, -77.6% (active).
